About 83,000 compounds went through this panel and 20% of them were active in at least one assay; those are over-represented in the sample as a whole.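 Method: cells in 96-well plates; compound added at one concentration; 48 h incubation; percent growth measured; values under 10 scored active.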 A number with no mark means an inactive call. Activity calls are given as the source filed them.
Tests used:
Assay in all cases: NCI-60 one-dose screen, 48 h (100 = growth as untreated, 0 = no growth, -100 = all killed)
Conditions in all cases: 10 µM unless noted
[1] = tested on: T-47D breast
[2] = tested on: BT-549 breast
[3] = tested on: MDA-MB-435 melanoma
[4] = tested on: SW-620 colon
[5] = tested on: MCF7 breast
[6] = tested on: HCT-116 colon
[7] = tested on: HCC-2998 colon
[8] = tested on: KM12 colon

SMILES | growth [1] | growth [2] | growth [3] | growth [4] | growth [5] | growth [6] | growth [7] | growth [8]
Cn1ncc2ccc(-c3nc(-c4ccccc4)[nH]c3-c3n[nH]c(=O)n3C3CC3)cc21 | 82.7% | 106% | 100% | 100% | 90.2% | 86.3% | 103% | 99.2%
CC1COCC(C)N1C1=C(Cl)C(=O)c2ccccc2C1=O (stereo unspecified) | -55.2% (active) | 76% | 29.6% | 42.6% | 50.8% | -9.39% (active) | 101% | 89%
COc1cccc(OC)c1Oc1c(-c2nc3ccccc3s2)c(C)nn1-c1ccccc1 | 42.1% | 36.3% | 88.1% | 88% | 82.1% | 53.8% | 81.9% | 59.7%
S=c1[nH]c2cc(Cl)ccc2o1 | 92.3% | 99.8% | 96.5% | 94.2% | 105% | 91.1% | 115% | 100%
c1ccc(CNc2ccc3nc(CCC4CCCCC4)[nH]c3c2)cc1 | 33.9% | 72.2% | 81.6% | 67.8% | 62% | 54.6% | 45.8% | 66.7%
COC1=CC(c2ccc[nH]2)=N/C1=C\c1[nH]c(C)c(CC(=O)OCc2ccccc2)c1C | -28.6% (active) | -1.22% (active) | -21.3% (active) | -6.46% (active) | 4.14% (active) | -35% (active) | 13.4% | -9.28% (active)
O=C(CCCCl)NNc1nccc(Nc2ccc(S(=O)(=O)Nc3ccncc3)cc2)n1 | 94.1% | 120% | 107% | 113% | 93.4% | 97.1% | 103% | 101%
COc1cc2cc(Oc3ccc(NC(=O)Nc4ccccc4)cc3)c(C)nc2cc1OCCN1CCCCC1 | 88% | 86.8% | 61.8% | 70.3% | 31.9% | 11.1% | 73% | 42.4%
CCOC(=O)c1n[nH]n2c1nc(=O)c1cnn(C)c12 | 96.5% | 133% | 105% | 108% | 92.8% | 114% | 100% | 95.7%
Cc1nc2ccccc2c(/C=C/c2ccc(C(F)(F)F)cc2)c1C(=O)/C=C/c1ccccc1 | -18.6% (active) | -0.148% (active) | -39.2% (active) | -40.8% (active) | 4.74% (active) | -74.9% (active) | -74.7% (active) | 4.07% (active)
C=CCN=C(N)SCCCCCCSC(N)=NCC=C | 55.9% | 84.9% | 99.3% | 94.7% | 90.9% | 75.5% | 93.1% | 97.5%
COC(=O)/C=C1/SC(=Nc2cccc(Cl)c2)N(CCc2c[nH]c3ccc(O)cc23)C1=O | 12.6% | 0.746% (active) | 15.9% | 0.219% (active) | 15.9% | -33% (active) | 2.25% (active) | 18.9%
CCCCCCCC/C=C\CCCCCCCCOc1ccc(CC(=O)NCC[N+](C)(C)C)cc1 | 85% | 74.3% | 86.5% | 74.2% | 73.7% | 68.2% | 43.1% | 35.7%
Cc1ccc(-c2cc(C(=O)N3N=C(c4ccc(N)cc4)CC3c3ccc(Cl)cc3)c3ccccc3n2)cc1 (stereo unspecified) | 35.9% | 30.8% | -61.7% (active) | 33.8% | 17.8% | 11.8% | 37.9% | 27.9%
O=C1/C(=C/c2ccccc2)CN(C(=O)c2cccnc2)C/C1=C\c1ccccc1 | 9% (active) | -53.3% (active) | -27.7% (active) | -54.4% (active) | 0.394% (active) | -87.6% (active) | -83.5% (active) | -40.1% (active)
C=C(CN1CC=CCC1)[C@@H]1CC[C@]2(CO)CC[C@]3(C)[C@H](CC[C@@H]4[C@@]5(C)CC[C@H](O)C(C)(C)[C@@H]5CC[C@]43C)[C@@H]12 | 87.6% | 105% | 105% | 106% | 88.7% | 94.4% | 116% | 107%

SMILES | growth [1] | growth [2] | growth [3] | growth [4] | growth [5] | growth [6] | growth [7] | growth [8]
O=C(CCCCCCN1CC(=O)N2[C@@H](C3CCCCC3)c3[nH]c4ccccc4c3C[C@H]2C1=O)NO | 44.2% | 80.6% | 60.6% | 47% | 51.6% | 27% | 94% | 81.3%
O=C1NC(=O)c2c1c1c3ccccc3[nH]c1c1oc3ccc(F)cc3c21 | 24.4% | 71% | 76% | 64.6% | 34% | 69% | 65.6% | 45.9%
O=C(O)C1CN(c2cccc(Cl)c2)N(c2cccc(Cl)c2)C1=O (stereo unspecified) | 88.9% | 101% | 94.2% | 97.8% | 91.8% | 97.4% | 103% | 81.3%
O=C(Cn1cc(CN2C(=O)c3ccccc3S2(=O)=O)nn1)Nc1cccc(Cl)c1 | 97% | 133% | 100% | 102% | 92.5% | 98.8% | 93.5% | 104%
CCSC1=CC(=O)c2ccccc2C1=O | -41.9% (active) | 91.4% | 80.2% | 54.9% | 12.9% | 2.56% (active) | 117% | 93.8%
CCOC(=O)C(=Cc1cccc(C#N)c1)C(=O)OCC | 38.8% | 71.2% | 55.4% | 27.9% | 24.3% | 20.9% | 110% | 54.8%
C#CC#CC#CC#CC#CC#CC#CC#CC[C@H]1OC[C@@H](COC(=O)O[C@@H](C(=O)O[C@H]2C[C@@]3(O)[C@@H](OC(=O)c4ccccc4)[C@@H]4[C@]5(OC(C)=O)CO[C@@H]5C[C@H](O)[C@@]4(C)C(=O)[C@H](OC(C)=O)C(=C2C)C3(C)C)[C@@H](NC(=O)c2ccccc2)c2ccccc2)O1 | 53.4% | 53.2% | -47.8% (active) | 42.4% | 33.7% | 18% | 48.3% | 16.7%
C=NNc1ccccc1 | 90.6% | 91.6% | 105% | 102% | 83.3% | 80.7% | 94.5% | 80.5%
O=C(O)c1cn(C2CC2)c2cc(N3CCN(C(=O)N/N=C/c4ccccc4)CC3)c(F)cc2c1=O | 91.4% | 92.6% | 106% | 110% | 97.3% | 108% | 99.9% | 94.8%
Cc1ccc(N=Nc2c(N)nn(-c3ccccc3)c2N)cc1 | 21.5% | -3.98% (active) | -52.1% (active) | 23.2% | 7.61% (active) | 15.6% | 46.1% | 27.6%
CCOC(=O)Nc1nc2ccc(SCC(C)C)cc2s1 | 24.3% | 47.1% | 104% | 33.8% | 20.6% | 31.4% | 75% | 34.4%
COc1cc(/C=C2\C(=O)N(c3c(Cl)cccc3Cl)c3ccccc32)cc(OC)c1OCCCCCCn1c2ccccc2c(=O)c2ccccc21 | 89.6% | 94.4% | 103% | 106% | 92% | 95.9% | 112% | 103%
Cc1ncc(C(=O)Nc2ccc(CN3CCN(C)CC3)c(C(F)(F)F)c2)cc1C#Cc1cnc(N)c2ccncc12 | -37.3% (active) | 22.9% | -94% (active) | -59.5% (active) | -72% (active) | -87.6% (active) | -89.3% (active) | -70% (active)
CCN1CCN(CC(=O)Nc2nc3ccc(NCc4ccc(Br)cc4)cc3s2)CC1 | 48.1% | 85.7% | -6.35% (active) | 5.94% (active) | 10.3% | 17.8% | 62.6% | 52.8%
N=C(N)c1ccc(-c2ccc(-c3ccc(F)cc3)s2)s1 | -38.2% (active) | 80% | -88.7% (active) | -65.2% (active) | -67% (active) | -57.3% (active) | -73.3% (active) | -76.1% (active)
COc1ccc2c(c1)c(-c1ccc(-c3cn(C)c4ccc(OC)cc34)[nH]1)cn2C | -51.2% (active) | -28.1% (active) | 41.8% | -48.6% (active) | 38.9% | 4.08% (active) | -3.55% (active) | 9.21% (active)
